Measurements: PubChem BioAssay
Active and inactive are the calls of the source. Unless noted, the rule behind the calls is not given here.

Tests used:
[1] = tested on: Wnt5a (protein binding on small-molecule microarray); test: Wnt5a binders on small-molecule microarray, primary screen, biophysical, 635/667 nm fluorescence (AID 1142); conditions: 635 nm fluorescence, higher = more signal;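 note: fluorescence read at 667 nm with signal to noise per printed feature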
[2] = cell viability in Huh7 cells, primary screen, cytotoxicity control for HCV replication inhibitor project, CellTiter-Glo luminescence, basal, 48 h (AID 1143); conditions: Huh7 HCV replicon, higher = more signal, called active from +8 up or from −8 down;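 note: Huh7 hepatoma cells carrying a hepatitis C replication reporter with no stimulus; test concentration not given here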
[3] = P. aeruginosa biofilm formation inhibitors, primary screen, PAO1 strain, BacTiter-Glo luminescence, LB-PBS (AID 1144); conditions: 12 h, higher = more signal
[4] = CREB reporter modulators without forskolin, primary screen, cell-based, PC12, CRE-LacZ reporter, unstimulated (AID 1145); conditions: no forskolin, luminescence, 4.5 h, higher = more signal, called active from +8 up or from −8 down
[5] = CREB reporter modulators under forskolin, primary screen, cell-based, PC12, CRE-LacZ reporter, forskolin-stimulated (AID 1146); conditions: luminescence, 4.5 h, higher = more signal, called active from +8 up or from −8 down;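 note: PC12 cells with 6xCRE LacZ reporter stimulated by forskolin 10 µM; beta-galactosidase reporter signal reflecting CREB driven transcription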
[6] = biological target: Streptavidin (Streptomyces avidinii) (UniProt P22629); test: streptavidin binders on small-molecule microarray, primary screen, artefact control for SMM compound annotation, biophysical, 635/667 nm fluorescence (AID 1147); conditions: streptavidin binding, higher = more signal;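 note: signal reflects streptavidin binding to arrayed compounds as a control protein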
[7] = small-molecule binders of probe aInhba, primary screen, biochemical, small-molecule microarray, 635/667 nm fluorescence (AID 1148); conditions: higher = more signal;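 note: score merges 667nm spot fluorescence with signal-to-noise for antibody binding to printed compounds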
[8] = biological target: Torsin-1A (Homo sapiens) (UniProt O14656); test: torsin A binders from cell lysate, primary screen, small-molecule microarray, wild-type, 635/667 nm (AID 1149); conditions: COS7 hTOR1A-WT lysate, 635 nm fluorescence, higher = more signal
[9] = biological target: Torsin-1A (Homo sapiens) (UniProt O14656); test: small-molecule binders of mutant TOR1A in lysate, primary screen, cell lysate, small-molecule microarray, COS7 lysate, 635/667 nm fluorescence (AID 1150); conditions: COS7 hTOR1A mutant lysate, 635 nm fluorescence, higher = more signal;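 note: score pools 667 nm emission and signal to noise measuring lysate protein binding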
[10] = tested on: Sonic hedgehog protein (Shh); test: small-molecule binders of Shh protein, primary screen, biochemical, small-molecule microarray, 635/667 nm fluorescence (AID 1151); conditions: small-molecule microarray binding, 635 nm fluorescence; higher = more signal;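 note: Shh protein binding to compounds spotted on small-molecule microarray slides; score combines spot fluorescence intensity with signal-to-noise across triplicate slides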
[11] = E. coli DRC41 culture turbidity changes, primary screen, E. coli filamentation inducer project, strain DRC41, OD650, 48 h (AID 1152);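 note: E. coli MC1000 strain DRC41 lacking acrAB efflux pump and sulA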; conditions: E. coli DRC41 (acrAB sulA), higher = more signal, called active from +8 up or from −8 down
[12] = small-molecule binders of probe aLefty1, primary screen, biochemical, small-molecule microarray, 635/667 nm fluorescence (AID 1153); conditions: higher = more signal;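 note: score merges spot fluorescence with signal-to-noise ratio from the scanned slide images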
[13] = PSAC antagonists in infected red cells, primary screen, cell-based, P. falciparum Indochina, OD700, 1 h (AID 1154); conditions: P. falciparum Indochina infected RBC osmotic lysis, higher = more signal, called active from +8 up or from −8 down
[14] = PSAC antagonists in infected red cells, primary screen, cell-based, P. falciparum Indochina, OD700, 2 h (AID 1155);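 note: lysis reports solute entry through the parasite surface anion channel PSAC; channel blockers reduce lysis of infected cells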; conditions: P. falciparum Indochina infected erythrocytes, osmotic lysis OD700; higher = more signal, called active from +8 up or from −8 down
[15] = osmotic lysis modulators in infected erythrocytes, primary screen, PSAC antagonist project, cell-based, P. falciparum Indochina, OD700, 3 h (AID 1156); conditions: higher = more signal, called active from +8 up or from −8 down
[16] = PSAC antagonists in infected red cells, primary screen, cell-based, P. falciparum Indochina, OD700, 18 h (AID 1157); conditions: P. falciparum Indochina infected erythrocytes, osmotic lysis OD700, 18 h; higher = more signal, called active from +8 up or from −8 down
[17] = modulators of S6 phosphorylation in cells, primary screen, cell-based, A549, cytoblot, luminescence, serum-stimulated (AID 1158); conditions: A549 phospho-S6 cytoblot, 5 h, higher = more signal;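 note: serum-stimulated A549 lung adenocarcinoma cells; signal is phosphorylated S6 detected by cytoblot immunostaining with HRP secondary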
[18] = biological target: NADPH oxidase 2 (Homo sapiens) (UniProt P04839); test: NOX2-dependent H2O2 signal modulators, primary screen, NOX inhibitor project, cell-based, HEK293-NOX2, PMA-stimulated, Amplex Red fluorescence (AID 1159); conditions: 45 min, higher = more signal, called active from +8 up or from −8 down; note: test concentration not given here
[19] = biological target: NADPH oxidase 4 (Homo sapiens) (UniProt Q9NPH5); test: NOX4-dependent H2O2 signal modulators, primary screen, NOX inhibitor project, cell-based, HEK293-NOX4, tetracycline-induced, Amplex Red fluorescence (AID 1160); conditions: 45 min, higher = more signal, called active from +8 up or from −8 down
[20] = biological target: NADPH oxidase 5 (Homo sapiens) (UniProt Q96PH1); test: NOX5-dependent H2O2 signal modulators, primary screen, NOX inhibitor project, cell-based, HEK293-NOX5, Amplex Red fluorescence (AID 1161); conditions: HEK293-NOX5, ionomycin, 45 min, higher = more signal
Sequence of NADPH oxidase 5 (Homo sapiens) (Q96PH1 whole entry, looked up): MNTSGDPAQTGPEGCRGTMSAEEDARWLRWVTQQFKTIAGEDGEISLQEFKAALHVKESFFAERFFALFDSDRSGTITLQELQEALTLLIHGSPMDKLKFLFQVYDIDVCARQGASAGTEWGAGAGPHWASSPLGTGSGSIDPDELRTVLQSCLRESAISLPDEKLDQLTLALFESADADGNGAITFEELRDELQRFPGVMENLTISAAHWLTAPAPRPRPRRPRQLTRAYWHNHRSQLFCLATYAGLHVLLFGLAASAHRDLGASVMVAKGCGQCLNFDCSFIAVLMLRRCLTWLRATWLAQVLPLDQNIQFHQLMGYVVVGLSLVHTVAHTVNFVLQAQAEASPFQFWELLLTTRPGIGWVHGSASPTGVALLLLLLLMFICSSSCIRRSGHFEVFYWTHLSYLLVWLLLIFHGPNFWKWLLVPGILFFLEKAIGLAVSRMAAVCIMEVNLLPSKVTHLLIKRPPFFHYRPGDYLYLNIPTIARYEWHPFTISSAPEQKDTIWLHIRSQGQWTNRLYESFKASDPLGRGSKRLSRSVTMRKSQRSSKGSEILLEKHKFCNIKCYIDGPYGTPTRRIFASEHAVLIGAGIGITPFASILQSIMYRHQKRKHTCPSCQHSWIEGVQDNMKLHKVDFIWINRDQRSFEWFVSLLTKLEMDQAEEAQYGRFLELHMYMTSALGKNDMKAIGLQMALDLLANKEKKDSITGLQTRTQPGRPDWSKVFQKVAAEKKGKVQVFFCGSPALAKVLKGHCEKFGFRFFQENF

Sequence of Torsin-1A (Homo sapiens) (O14656 whole entry, looked up): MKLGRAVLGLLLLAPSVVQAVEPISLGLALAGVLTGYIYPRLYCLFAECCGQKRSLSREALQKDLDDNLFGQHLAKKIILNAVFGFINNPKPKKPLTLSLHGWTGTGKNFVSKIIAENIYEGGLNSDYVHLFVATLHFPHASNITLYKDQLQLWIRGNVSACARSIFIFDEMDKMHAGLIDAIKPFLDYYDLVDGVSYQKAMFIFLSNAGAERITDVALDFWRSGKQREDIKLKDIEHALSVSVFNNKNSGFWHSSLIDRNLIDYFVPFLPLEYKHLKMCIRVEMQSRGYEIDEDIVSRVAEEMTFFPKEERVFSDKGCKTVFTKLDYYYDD
Sequence of NADPH oxidase 2 (Homo sapiens) (P04839 whole entry, looked up): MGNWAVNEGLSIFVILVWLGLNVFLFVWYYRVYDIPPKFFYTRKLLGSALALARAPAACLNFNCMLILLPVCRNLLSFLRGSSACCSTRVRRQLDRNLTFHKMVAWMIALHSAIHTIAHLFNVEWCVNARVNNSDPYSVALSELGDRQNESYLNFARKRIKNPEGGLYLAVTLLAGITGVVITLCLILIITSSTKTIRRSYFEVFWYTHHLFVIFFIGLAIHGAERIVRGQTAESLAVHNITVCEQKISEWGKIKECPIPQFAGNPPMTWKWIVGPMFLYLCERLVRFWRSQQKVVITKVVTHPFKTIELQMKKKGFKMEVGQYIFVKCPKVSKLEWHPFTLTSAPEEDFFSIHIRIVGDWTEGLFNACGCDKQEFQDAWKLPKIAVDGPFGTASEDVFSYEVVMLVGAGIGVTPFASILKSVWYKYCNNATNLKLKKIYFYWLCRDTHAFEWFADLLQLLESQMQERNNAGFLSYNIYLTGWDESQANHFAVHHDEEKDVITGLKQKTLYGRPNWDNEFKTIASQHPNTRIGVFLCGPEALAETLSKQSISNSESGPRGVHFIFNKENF
Sequence of NADPH oxidase 4 (Homo sapiens) (Q9NPH5 whole entry, looked up): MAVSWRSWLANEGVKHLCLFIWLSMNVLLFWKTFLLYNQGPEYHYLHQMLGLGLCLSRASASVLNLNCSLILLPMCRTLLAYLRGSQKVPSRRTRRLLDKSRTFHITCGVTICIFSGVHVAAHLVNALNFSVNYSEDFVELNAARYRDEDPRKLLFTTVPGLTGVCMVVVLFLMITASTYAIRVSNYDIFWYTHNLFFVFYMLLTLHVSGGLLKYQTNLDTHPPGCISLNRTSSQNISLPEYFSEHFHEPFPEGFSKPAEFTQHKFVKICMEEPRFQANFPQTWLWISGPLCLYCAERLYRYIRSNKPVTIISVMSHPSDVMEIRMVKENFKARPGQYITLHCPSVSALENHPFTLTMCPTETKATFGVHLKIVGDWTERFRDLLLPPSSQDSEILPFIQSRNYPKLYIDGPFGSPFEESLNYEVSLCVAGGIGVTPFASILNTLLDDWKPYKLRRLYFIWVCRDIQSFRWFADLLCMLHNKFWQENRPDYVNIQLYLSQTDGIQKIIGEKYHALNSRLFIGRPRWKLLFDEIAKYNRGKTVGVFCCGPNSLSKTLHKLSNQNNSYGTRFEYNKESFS
Sequence of Streptavidin (Streptomyces avidinii) (P22629 whole entry, looked up): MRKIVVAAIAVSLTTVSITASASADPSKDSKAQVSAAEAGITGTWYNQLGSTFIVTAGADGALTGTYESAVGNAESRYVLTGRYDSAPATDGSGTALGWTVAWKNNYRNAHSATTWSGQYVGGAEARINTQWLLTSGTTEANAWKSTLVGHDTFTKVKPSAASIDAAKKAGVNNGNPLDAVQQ

SMILES | composite z-score [1] | z-score [2] | z-score [3] | z-score [4] | z-score [5] | composite z-score [6] | composite z-score [7] | composite z-score [8] | composite z-score [9] | composite z-score [10] | z-score [11] | composite z-score [12] | z-score [13] | z-score [14] | z-score [15] | z-score [16] | z-score [17] | z-score [18] | z-score [19] | z-score [20]
CSCC[C@@H]1NC(=O)CC=C[C@@H](C)COC(=O)[C@@H](C)COC1=O | -0.0993 | -0.184 (inactive) | 0.117 (inactive) | -0.476 (inactive) | -0.846 (inactive) | -1.03 | -0.0736 | 2.66 | 2.1 | 1.81 | -0.136 (inactive) | -0.283 | -0.434 (inactive) | 0.28 (inactive) | 0.742 (inactive) | 0.0841 (inactive) | -0.0649 | -1.13 (inactive) | 0.279 (inactive) | 0.238
CCCNC(=O)OC[C@H]1O[C@H](CCON=C(C)CCC(=O)OC[C@H]2O[C@H](c3ccccc3)C=C[C@@H]2Oc2ccc(OC)cc2)C=C[C@@H]1Oc1ccc(OC)cc1 | -0.109 | -1.13 (inactive) | -0.665 (inactive) | -0.478 (inactive) | 0.913 (inactive) | 0.728 | -0.125 | -0.694 | -0.243 | -0.137 | 0.3 (inactive) | -0.0477 | 2.17 (inactive) | 0.767 (inactive) | 0.753 (inactive) | 0.49 (inactive) | -0.441 | -0.245 (inactive) | 0.337 (inactive) | -0.295
CCOC(=O)[C@H](Cc1ccccc1)NC(=O)CCC1CC(OC(=O)NCCc2ccc(F)cc2)CC2(CCCC(COC(=O)NCc3ccccc3)O2)O1 (stereo not given in full) | 0.0738 | -0.471 (inactive) | 0.0402 (inactive) | 0.824 (inactive) | 1.63 (inactive) | 0.606 | 0.0074 | 0.409 | 0.129 | 0.952 | -0.713 (inactive) | -0.152 | -0.623 (inactive) | -0.567 (inactive) | -0.857 (inactive) | -0.144 (inactive) | 0.0765 | -0.0815 (inactive) | 1.21 (inactive) | 0.616
C[C@@H](c1ccccc1)N1C(=O)[C@H]2[C@H]3[C@H](O)[C@H](O)CC(=NO[C@@H]4O[C@H](CO)[C@@H](O)[C@H](O)[C@H]4O)[C@@H]3CC[C@H]2C1=O | 0.0794 | 0.401 (inactive) | -0.783 (inactive) | -0.566 (inactive) | 0.331 (inactive) | 0.238 | -0.0626 | 1.1 | 0.907 | 0.116 | 0.387 (inactive) | -0.0272 | -0.091 (inactive) | -0.076 (inactive) | -0.698 (inactive) | -0.137 (inactive) | -0.689 | -0.119 (inactive) | 0.552 (inactive) | 0.0309
COc1cccc([C@H]2Oc3ccc(OC)cc3C(=NO[C@@H]3O[C@H](COC(C)=O)[C@@H](OC(C)=O)[C@H](OC(C)=O)[C@H]3OC(C)=O)[C@@H]2O)c1 | 0.186 | -0.202 (inactive) | 0.0537 (inactive) | 0.336 (inactive) | 0.38 (inactive) | -0.0198 | -0.163 | 0.29 | 0.461 | 0.149 | -1.34 (inactive) | -0.191 | 0.158 (inactive) | -0.0728 (inactive) | -0.362 (inactive) | 0.146 (inactive) | -1.09 | 0.484 (inactive) | 0.905 (inactive) | 0.486
CO[C@H]1COC(=O)CCC[C@@H](C)[C@H](OC)COC(=O)[C@@H](C)NC(=O)CC=C[C@@H]1C | -0.183 | -2.74 (inactive) | -0.231 (inactive) | -0.58 (inactive) | -0.041 (inactive) | -0.429 | -0.152 | 2.63 | 1.5 | 2.1 | 0.312 (inactive) | -0.0969 | -0.806 (inactive) | -0.912 (inactive) | 0.565 (inactive) | -1.59 (inactive) | 1.05 | -1.18 (inactive) | -2.55 (inactive) | -1.3
CO[C@H]1COC(=O)CC=C[C@H](C)COC(=O)[C@@H](C)NC(=O)CC=C[C@@H]1C | 0.042 | -2.06 (inactive) | -1.59 (inactive) | -0.31 (inactive) | -0.0543 (inactive) | 0.0677 | -0.25 | 2.78 | 2.8 | 2.08 | -0.447 (inactive) | 0.0669 | -0.499 (inactive) | -1.13 (inactive) | 0.475 (inactive) | -2.08 (inactive) | 1.27 | 0.157 (inactive) | 0.148 (inactive) | -0.0359
CCOC(=O)[C@H](Cc1ccccc1)NC(=O)CCC1CC(OC(=O)NCc2ccc3c(c2)OCO3)CC2(CCCC(COC(=O)NCCc3ccccc3OC)O2)O1 (stereo not given in full) | 0.296 | -0.415 (inactive) | 0.8 (inactive) | 17.2 (active) | 0.109 (inactive) | 1.19 | -0.0937 | 0.479 | 0.252 | 0.995 | -0.567 (inactive) | -0.0547 | 1.3 (inactive) | 0.627 (inactive) | -0.451 (inactive) | 0.222 (inactive) | -0.254 | 0.799 (inactive) | -1.05 (inactive) | 1.28
